# Source: PubChem BioAssay (NCATS)
# Results filed as inconclusive are left out. A call without a number means that no potency is given here. Calls of active or inactive are those of the source. Unless noted, calls follow the shape of the full dose curve.
# Legend:
# [1] = qHTS for Inhibitors of the Functional Ribonucleoprotein Complex (vRNP) of Lassa (LASV) Arenavirus: LASV Primary Screen - GLuc reporter signal (AID 1347082; calls by dose curve; tested in HEK293 reporter line; also: nearly all actives have a fitted effect of over 60% in size; also: potency is read from the fitted curve at half-maximal effect)
# [2] = qHTS for Inhibitors of the Functional Ribonucleoprotein Complex (vRNP) of Lassa (LASV) Arenavirus: Viability assay - alamar blue signal for LASV Primary Screen (AID 1347083; calls by dose curve; tested in HEK293 reporter line; also: nearly all actives have a fitted effect of over 80% in size; also: potency is read from the fitted curve at half-maximal effect)
# [3] = target: Nucleoprotein (Lymphocytic choriomeningitis virus (strain Armstrong)) (UniProt P09992); assay: qHTS for Inhibitors of the Functional Ribonucleoprotein Complex (vRNP) of Lymphocytic Choriomeningitis Arenaviruses (LCMV): LCMV Primary Screen - GLuc reporter signal (AID 1347086); also: nearly all actives have a fitted effect of over 70% in size; also: potency is read from the fitted curve at half-maximal effect
# Sequence of Nucleoprotein (Lymphocytic choriomeningitis virus (strain Armstrong)) (P09992 whole entry, looked up): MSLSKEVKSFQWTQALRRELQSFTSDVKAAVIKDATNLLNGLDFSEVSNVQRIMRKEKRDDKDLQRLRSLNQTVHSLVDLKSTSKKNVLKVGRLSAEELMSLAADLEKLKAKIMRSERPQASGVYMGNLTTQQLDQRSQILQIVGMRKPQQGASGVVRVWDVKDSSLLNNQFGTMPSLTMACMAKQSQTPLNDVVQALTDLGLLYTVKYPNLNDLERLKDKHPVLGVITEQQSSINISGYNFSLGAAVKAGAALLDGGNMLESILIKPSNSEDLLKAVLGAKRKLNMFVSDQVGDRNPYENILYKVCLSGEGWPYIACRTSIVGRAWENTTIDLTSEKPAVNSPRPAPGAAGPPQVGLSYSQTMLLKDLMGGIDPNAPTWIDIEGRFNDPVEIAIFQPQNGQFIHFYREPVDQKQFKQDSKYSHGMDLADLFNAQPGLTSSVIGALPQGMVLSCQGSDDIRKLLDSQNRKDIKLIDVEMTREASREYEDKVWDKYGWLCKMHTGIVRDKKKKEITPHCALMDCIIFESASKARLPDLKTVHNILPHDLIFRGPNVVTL
# [4] = Primary qHTS to identify inhibitors of SARS-CoV-2 cell entry (AID 1645846); settings: activity change, negative = inhibition: at 57.1 µM (top of the series) unless noted; also: nearly all actives have a fitted effect of over 45% in size; also: potency is read from the fitted curve at half-maximal effect
# Method in brief: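 Entry measured by luciferase signal 48 h after adding SARS-CoV-2-S pseudotyped MLV particles to HEK293-ACE2 cells preincubated 1 h with compounds. Normalisation: bald particles and spike particles.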
# [5] = Cytotoxicity counterscreen for inhibitors of SARS-CoV-2 cell entry (AID 1645845); also: nearly all actives have a fitted effect of over 50% in size; also: potency is read from the fitted curve at half-maximal effect
# Method in brief: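 Counterscreen run in the same HEK293-ACE2 line as the pseudotyped-particle entry assay, without particles. Viability after 48 h at 37 C was read as ATP luminescence, scaled between cell-containing and cell-free wells.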
# [6] = Confirmatory qHTS to identify inhibitors of SARS-CoV-2 cell entry (AID 1645844); also: potency is read from the fitted curve at half-maximal effect; nearly all actives have a fitted effect of over 45% in size
# Method in brief: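 HEK293-ACE2, overnight seeding; cpd 1 h, 37C/5% CO2; + SARS-CoV-2-S MLV PP (Wuhan-Hu-1, ΔC19); 48 h; Bright-Glo luminescence. Data normalised to S PP and bald PP wells.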
# [7] = target: Cytochrome P450 3A4 (Homo sapiens) (UniProt P08684); assay: qHTS Assay for Activators of Cytochrome P450 3A4 (AID 885; active = well fitted curve in the direction sought with a large enough effect; an effect the other way counts as inactive or inconclusive; also: nearly all actives have a fitted effect of over 65% in size)
# Sequence of Cytochrome P450 3A4 (Homo sapiens) (P08684 whole entry, looked up): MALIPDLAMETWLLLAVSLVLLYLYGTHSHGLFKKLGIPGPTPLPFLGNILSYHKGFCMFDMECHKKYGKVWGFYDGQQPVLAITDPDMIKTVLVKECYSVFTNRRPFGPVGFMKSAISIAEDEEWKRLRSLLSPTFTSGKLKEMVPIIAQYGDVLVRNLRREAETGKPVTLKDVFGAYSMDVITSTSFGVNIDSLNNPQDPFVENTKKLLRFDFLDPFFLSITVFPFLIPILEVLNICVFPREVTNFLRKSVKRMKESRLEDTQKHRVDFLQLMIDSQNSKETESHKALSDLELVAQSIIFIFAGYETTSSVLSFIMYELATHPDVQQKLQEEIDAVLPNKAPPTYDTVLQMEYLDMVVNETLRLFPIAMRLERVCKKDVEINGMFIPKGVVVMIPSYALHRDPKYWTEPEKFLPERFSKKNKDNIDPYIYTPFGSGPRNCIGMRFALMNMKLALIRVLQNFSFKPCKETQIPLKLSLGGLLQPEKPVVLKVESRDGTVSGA
# Method in brief: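 Using 20nM recombinant human CYP3A4 in potassium phosphate (200mM), substrate Luciferin-PPXE at 25uM, luminescent luciferin detection followed a 60-min RT NADPH reaction; data scaled to 57 uM ketoconazole.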
# [8] = S16 Schwann cell PMP22 intronic element firefly luciferase assay (AID 624032; active = well fitted curve in the direction sought with a large enough effect; an effect the other way counts as inactive or inconclusive; also: potency is read from the fitted curve at half-maximal effect; nearly all actives have a fitted effect of over 30% in size)
# Method in brief: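 Rat S16 Schwann cells stably carrying firefly luciferase driven by a PMP22 intronic element, in 10% FBS, treated 24 h at 37 C. ONE-Glo luminescence normalized to PTC124 control and DMSO (0%); curves classed by r2, magnitude and activity.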
# [9] = target: Alpha-galactosidase (Coffea arabica) (UniProt Q42656); assay: Counterscreen for Glucocerebrosidase Inhibitors: qHTS Assay for Coffee Bean alpha-Galactosidase at pH 4.5 (AID 957; active = well fitted curve in the direction sought with a large enough effect; an effect the other way counts as inactive or inconclusive)
# Sequence of Alpha-galactosidase (Coffea arabica) (Q42656 whole entry, looked up): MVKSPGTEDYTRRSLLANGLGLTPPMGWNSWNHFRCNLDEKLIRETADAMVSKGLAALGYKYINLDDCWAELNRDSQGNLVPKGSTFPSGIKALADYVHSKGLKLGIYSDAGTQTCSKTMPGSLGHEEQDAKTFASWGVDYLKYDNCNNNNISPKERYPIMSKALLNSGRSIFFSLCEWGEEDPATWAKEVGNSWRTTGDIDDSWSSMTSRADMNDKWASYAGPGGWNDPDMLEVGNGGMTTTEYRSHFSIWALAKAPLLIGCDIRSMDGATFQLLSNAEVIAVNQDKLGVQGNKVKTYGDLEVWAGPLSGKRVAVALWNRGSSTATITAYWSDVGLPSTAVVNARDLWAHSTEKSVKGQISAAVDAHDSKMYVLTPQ
# Method in brief: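 Fluorogenic read-out: 4-methylumbelliferone at Ex 365/Em 440 nm after NaOH/glycine stop (pH 10). Enzyme 2 nM, 4-MU-alpha-galactoside 80 uM, citrate buffer pH 4.5, 20 min RT; normalized to no-enzyme and enzyme controls.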
# [10] = target: Alpha-galactosidase (Coffea arabica) (UniProt Q42656); assay: Counterscreen for Glucocerebrosidase Inhibitors: qHTS Assay for Coffee Bean alpha-Galactosidase at pH 5.9 (AID 998; active = well fitted curve in the direction sought with a large enough effect; an effect the other way counts as inactive or inconclusive)
# Method in brief: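 Enzyme 2 nM + cpd (0.7 nM–77 uM titration) + 4-MU-alpha-Gal 80 uM, pH 5.9 citrate/Tween-20, RT 20 min, NaOH/glycine stop pH 10, fluor 365/440. Normalized to no-enzyme and full-activity controls; Hill-fit AC50.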
# [11] = Validation screen for inhibitors of Lassa infection (AID 463096)
# [12] = Inducers of the Endoplasmic Reticulum Stress Response (ERSR) in human glioma: Validation (AID 504836; active = well fitted curve in the direction sought with a large enough effect; an effect the other way counts as inactive or inconclusive)
# Method in brief: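 Stably transfected U87-MG glioma cells carrying a GRP78-based luciferase sensor; 16 h compound incubation. Luminescence end-point read 10 min after Bright-Glo addition at room temperature.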
# [13] = qHTS for Inhibitors of the Functional Ribonucleoprotein Complex (vRNP) of Lymphocytic Choriomeningitis Arenaviruses (LCMV): Viability assay - alamar blue signal for LCMV Primary Screen (AID 1347085; calls by dose curve; tested in HEK293 reporter line; also: nearly all actives have a fitted effect of over 80% in size; also: potency is read from the fitted curve at half-maximal effect)
smiles,measurement,setting,value
O=C(CCCCCCC(=O)Nc1cccnc1)NO,Potency,[1],inactive
same,Potency,[2],19.3 µM (active)
same,Potency,[3],inactive
same,Potency,[4],inactive
O=C(CCCCCCNC(=O)c1cnc(N(c2ccccc2)c2ccccc2)nc1)NO,Potency,[1],inactive
same,Potency,[2],30.6 µM (active)
same,Potency,[3],inactive
same,Potency,[4],inactive
C[C@@H](NCc1cc2ccccc2[nH]1)c1cccc2ccccc12,Potency,[1],inactive
same,Potency,[2],inactive
same,Potency,[3],inactive
same,Potency,[5],31.6 µM (active)
COC(=O)Nc1ccc(-c2nc(N3CCOCC3)c3cnn(C4CCN(Cc5cccnc5)CC4)c3n2)cc1,Potency,[1],0.109 µM (active)
same,Potency,[2],0.153 µM (active)
same,Potency,[6],5.41 µM (active)
CCC(C(=O)O)C1CCC(C)C(C(C)C(O)C(C)C(=O)C(CC)C2OC3(C=CC(O)[C@@]4(CC[C@](C)(C5CC[C@@](O)(CC)C(C)O5)O4)O3)C(C)CC2C)O1 (some centres not stated),Potency,[7],inactive
same,Potency,[8],0.361 µM (active)
same,Potency,[1],3.43 µM (active)
same,Potency,[2],4.85 µM (active)
same,Potency,[3],0.968 µM (active)
same,Potency,[5],inactive
CN(C)Cc1cccc(N=C(c2ccccc2)c2c(O)[nH]c3cc(C(=O)N(C)C)ccc23)c1,Potency,[1],inactive
same,Potency,[2],13.7 µM (active)
same,Potency,[3],inactive
same,Potency,[5],inactive
C=CCn1c(=O)c2c(nc(-c3ccc(S(=O)(=O)O)cc3)n2C)n(C)c1=O,outcome,[9],inactive
same,outcome,[10],inactive
same,Potency,[11],inactive
same,outcome,[12],inactive
same,Potency,[1],inactive
same,Potency,[2],inactive
same,Potency,[3],inactive
COc1cc2ncn(-c3cc(OCc4ccccc4S(C)(=O)=O)c(C#N)s3)c2cc1OC,Potency,[1],inactive
same,Potency,[2],27.3 µM (active)
same,Potency,[3],inactive
same,Potency,[5],inactive
OC1c2ccccc2N=C2CCCN21 (configuration not stated),Potency,[1],inactive
same,Potency,[13],inactive
OCC1OC(n2cnc3c(NCc4ccccc4O)ncnc32)C(O)C1O (configuration not stated),Potency,[1],inactive
same,Potency,[13],4.47 µM (active)
COC1C(O)C(C)OC(OC2CCC3(C=O)C(CCC4C3CCC3(C)C(C5=CC(=O)OC5)CCC43O)C2)C1O (configuration not stated),Potency,[1],inactive
same,Potency,[13],inactive
same,Potency,[3],inactive
NC/C=C\C(=O)O,outcome,[9],inactive
same,outcome,[10],inactive
same,Potency,[11],inactive
same,outcome,[12],inactive
same,Potency,[1],inactive
same,Potency,[2],inactive
O=C(Nc1ccc(Oc2ccnc3[nH]ccc23)c(F)c1)c1cccn(-c2ccc(F)cc2)c1=O,Potency,[1],inactive
same,Potency,[2],inactive
same,Potency,[5],inactive
same,"activity change, negative = inhibition",[4],-21.9%
Nc1ccc(S(=O)(=O)Nc2ncccn2)cc1,Potency,[1],inactive
same,Potency,[13],inactive
same,Potency,[3],inactive
Nn1nnc2ccccc21,outcome,[9],inactive
same,outcome,[10],inactive
same,Potency,[11],inactive
same,outcome,[12],inactive
same,Potency,[1],inactive
same,Potency,[2],inactive
N#CNC(=NCCCCCCOc1ccc(Cl)cc1)Nc1ccncc1,Potency,[1],0.0343 µM (active)
same,Potency,[2],0.0097 µM (active)
same,"activity change, negative = inhibition",[4],-97%
COc1ccc(Cc2ccc(NC(N)=O)cc2)cc1-c1cccc(Cl)c1,Potency,[1],inactive
same,Potency,[13],9.68 µM (active)
CC(=O)O[C@@]12CO[C@H]1C[C@H](O)[C@@]1(C)C(=O)[C@H](O)C3=C(C)[C@@H](OC(=O)C(O)[C@@H](NC(=O)OC(C)(C)C)c4ccccc4)C[C@@](O)([C@@H](OC(=O)c4ccccc4)[C@@H]21)C3(C)C (some centres not stated),Potency,[1],inactive
same,Potency,[13],inactive
same,Potency,[3],inactive
COc1cc2c(cc1OC)[C@@H]1Cc3ccc(OC)c(OC)c3CN1CC2,Potency,[1],inactive
same,Potency,[13],inactive
same,Potency,[3],inactive
C=CCc1ccc(O)c(-c2ccc(O)c(CC=C)c2)c1,Potency,[1],inactive
same,Potency,[13],inactive
same,Potency,[3],inactive
CN1CCc2c(c3ccccc3n2Cc2ccc(C(=O)NO)cc2)C1,Potency,[1],inactive
same,Potency,[2],21.7 µM (active)
same,"activity change, negative = inhibition",[4],-18.9%
CCS(=O)(=O)N1CC(CC#N)(n2cc(-c3ncnc4[nH]ccc34)cn2)C1,Potency,[1],inactive
same,Potency,[13],inactive
same,Potency,[3],inactive
Cn1cc(C2=C(c3ccc(Cl)cc3Cl)C(=O)NC2=O)c2ccccc21,outcome,[9],inactive
same,outcome,[10],inactive
same,Potency,[11],inactive
same,outcome,[12],inactive
same,Potency,[1],inactive
same,Potency,[2],inactive
C[C@@]1(C2CCCC2)Cc2cc(OCC(=O)O)c(Cl)c(Cl)c2C1=O,Potency,[11],inactive
same,Potency,[1],inactive
same,Potency,[2],inactive
O=C(c1ccc(C=Cc2n[nH]c3ccccc23)cc1)N1CCNCC1,Potency,[1],inactive
same,Potency,[13],inactive
same,Potency,[3],inactive
COc1cc2c3cc1Oc1c(OC)c(OC)cc4c1[C@H](Cc1ccc(cc1)Oc1cc(ccc1O)C[C@H]3N(C)CC2)N(C)CC4,Potency,[1],inactive
same,Potency,[13],inactive
same,Potency,[3],inactive
Cc1ccc([C@@H]2O[C@H](CO)[C@@H](O)[C@H](O)[C@@H]2O)cc1Cc1ccc(-c2ccc(F)cc2)s1,Potency,[1],inactive
same,Potency,[13],34.3 µM (active)
COc1ccc(-c2cc(=O)c3c(OC)c(OC)c(OC)c(OC)c3o2)cc1,Potency,[1],inactive
same,Potency,[13],inactive
same,Potency,[3],inactive
CC1(C)CCC[C@@]2(C)C1CC[C@@](C)(O)[C@@H]2CC[C@@](C)(O)C1CO1 (some centres not stated),Potency,[1],inactive
same,Potency,[13],inactive
same,Potency,[3],inactive
Oc1ccc2c(c1)OCC1(O)Cc3cc(O)c(O)cc3C21 (configuration not stated),Potency,[1],inactive
same,Potency,[13],inactive
same,Potency,[3],inactive
C=C1CCC2C(C)(C)[C@H](O)CC[C@@]2(C)[C@@H]1COc1cc(=O)oc2ccccc12 (some centres not stated),Potency,[1],inactive
same,Potency,[13],inactive
same,Potency,[3],inactive
O=C1NC(=O)C(=Cc2ccc(-c3ccc(F)cc3O)o2)S1,Potency,[1],inactive
same,Potency,[13],inactive
same,Potency,[3],inactive
CC=C(C(=CC)c1ccc(O)cc1)c1ccc(O)cc1,Potency,[1],inactive
same,Potency,[13],2.43 µM (active)
NS(=O)(=O)OC[C@@H]1C[C@@H](n2ccc3c(N[C@H]4CCc5ccccc54)ncnc32)C[C@H]1O,Potency,[1],inactive
same,Potency,[13],13.7 µM (active)
CCc1ccc(C(=O)Nc2cc(CN3CCN(C)CC3)cc(C(F)(F)F)c2)cc1C#Cc1cnc2ccnn2c1,Potency,[1],inactive
same,Potency,[2],21.7 µM (active)
same,Potency,[5],31.6 µM (active)
same,Potency,[4],22.4 µM (active)
